This passage reports inhibition results from PubChem BioAssay AID1259343 (VanderVen Lab, College of Veterinary Medicine, Cornell …, 2017).

Molecules are shown by their SMILES. Screen size: about 6,200 compounds; about 2,900 (47%) were called active. The set was probably picked from earlier hits. The list shows a part of the results. A number with no mark means an inactive call. Rule as the data show it: active = inhibition above about 50%; inactive = the rest.

The assay can be described thus: Mycobacterium tuberculosis growth inhibition, primary screen (AID 1259343). The following applies: inhibition: at 10 µM, stronger effect = higher value; outcome: 10 uM.
For orientation: inhibition means the drop in the measured response relative to a control, in per cent. On to `COc1cccc(OCCN2CCN(c3ncnc4c3cnn4-c3ccccc3)CC2)c1`, for which the inhibition was 64% (active).

In the case of `COc1ccc(N=Cc2cc([N+](=O)[O-])ccc2OC(F)F)cc1`, the inhibition is 79.9% (active).

With `Nc1nc(Cl)nc2c1ncn2[C@@H]1O[C@H](CO)[C@@H](O)[C@H]1O`, the inhibition is 80.5% (active).

Consider `Nc1nnc(SCC2CC2)s1`, for which the inhibition was 86.5% (active).

Consider `CN(CC1CCCCO1)C(=O)c1cc(COc2cncc(Cl)c2)on1` (stereo not drawn), for which the inhibition was 95.4% (active).

With `Cc1cccc(NC(=O)C2CCN(c3c(F)cc(C#N)cc3F)CC2)n1`, the inhibition is 72.7% (active).

As to `O=C(Nc1cc(F)ccc1F)c1ccc(NC(=O)C2CC2)s1`, the inhibition was 23.9%.

Turning to `COc1cccc(-c2ccccc2NC(=O)C2CCN(CCC(C)c3ccc(C)o3)CC2)c1` (stereo not drawn), the inhibition was 80.1% (active).

As for `O=C(O)c1cccc2cccc(-c3cccc4cccc(C(=O)O)c34)c12`, the inhibition is 37%.

Turning to `O=C(CSc1ncnc2c1nnn2Cc1ccccc1)OCc1ccccc1`, the inhibition was -35.2%.

For the molecule `Cc1ccc(=O)n(CC(=O)Nc2ccc(Sc3ccccc3Cl)cc2)n1`, the inhibition was 5.63%.

On to `O=C(O)CCN(CCc1ccccc1)c1nc(-c2ccc(Cl)cc2)nc2ccccc12`, for which the inhibition was 24.8%.

For `Cc1cc(C=NNC(N)=S)c(C)n1CC(F)(F)F`, the inhibition is 4.28%.

For `COc1cccc(F)c1OCc1nc(CC2CC2)no1`, the inhibition was -44.2%.

`O=c1[nH]c(=S)[nH]nc1Cc1ccc(Cl)c(Cl)c1`: the inhibition is 96.8% (active).

As to `Oc1ccc(C=NNC(=S)NCC2CCCO2)c(O)c1` (stereo not drawn), the inhibition is 101% (active).

In the case of `O=C(CSc1ncc(-c2ccc([N+](=O)[O-])cc2)[nH]1)NC(C(=O)O)(c1ccccc1)c1ccccc1`, the inhibition is -11.4%.

Turning to `CCc1c(C)nc(-c2ccc(OC)cc2)nc1N1CCNCC1`, the inhibition is 42.7%.

As for `O=C(CCSc1ccc(C(F)(F)F)cn1)Nc1c(Cl)cccc1Cl`, the inhibition was 20.9%.

Regarding `CCOC(=O)c1ccc(N=Cc2c(O)[nH]c(=O)[nH]c2=O)cc1`, the inhibition was 73.1% (active).

With `O=c1c(-c2ccc3c(c2)OCCO3)c(C(F)(F)F)oc2cc(O)ccc12`, the inhibition was 104% (active).

Consider `Cc1ccc(-c2ncc(C(=O)NC(C)C)s2)c(C)c1`, for which the inhibition was 61.8% (active).

On to `Cc1nnc(SCc2ccc(C(=O)NCc3ccncc3)cc2)n1-c1ccc(F)cc1`, for which the inhibition was -8.13%.

Consider `CC(=O)c1ccc(C(=O)N2CCC(C(=O)Nc3cccc(-c4ccco4)c3)CC2)s1`, for which the inhibition was 92.1% (active).

Regarding `Cc1cccc(C)c1-n1nnnc1SC(C)C(=O)NC(=O)NC1CCCCC1` (stereo not drawn), the inhibition was 81.5% (active).

Take `CNC(=O)c1sc(N2CCN(c3ccccc3F)CC2)nc1C`: the inhibition is 33.2%.

Consider `COc1ccccc1/C=C/C=C1N=C(/C=C/c2ccc(C)cc2)OC\1=O`, for which the inhibition was 81.8% (active).

Turning to `Nc1ccc(Cl)c(-c2nc3ccccc3o2)c1`, the inhibition was -33.1%.

Consider `Cc1ccc(NS(=O)(=O)c2ccc(Cl)cc2F)c(Cl)c1`, for which the inhibition is 73% (active).

As for `CCC(C)(C)C1CCC(NC(=O)c2ccnc(C)n2)CC1` (stereo not drawn), the inhibition is 70.8% (active).

As to `CCN(CC)[P+](N(C)Cc1ccco1)(N(CC)CC)N(CC)CC`, the inhibition is 30.8%.

Regarding `CCc1ccc(N2C(=O)C3N=NN(Cc4ccccc4C)C3C2=O)cc1` (stereo not drawn), the inhibition was 76.5% (active).

As to `O=c1oc2ccccc2c(O)c1C(c1ccccc1O)c1c(O)c2ccccc2oc1=O`, the inhibition is 90.2% (active).

With `C(=NNc1ccc2ccccc2n1)c1ccccn1`, the inhibition is -19.7%.

Regarding `O=C(NCC1CCCCO1)c1ccc2oc(CCCc3ccccc3)nc2c1` (stereo not drawn), the inhibition is 47%.

For `COc1ccc(NC(=O)c2sc(=O)n(Cc3ccccc3)c2C)cc1`, the inhibition is 5.9%.

As to `C=C(Br)Cn1c(C=Cc2ccccc2)nc2ccccc21`, the inhibition was 89.4% (active).

As for `C#CCN(C)C(=O)c1ccc(-c2cccc(C(F)(F)F)c2)s1`, the inhibition is 23.8%.

Take `Clc1ccc(-c2noc(COc3ccc4c(c3)OCO4)n2)cc1`: the inhibition is 18.1%.

For `O=C(c1cc2cc(F)ccc2[nH]1)N1CCCC(CO)(Cc2cccc(Cl)c2)C1` (stereo not drawn), the inhibition was 68.2% (active).

With `COc1ccc(-n2nnnc2SCc2ccc(C#N)cc2)cc1`, the inhibition was 82.8% (active).

Regarding `O=C(CCc1ccc(O)cc1)N1CCOC(c2ccc(Cl)cc2)C1` (stereo not drawn), the inhibition was 19.6%.

Turning to `CC(C)CNC(=O)c1cn(Cc2ccc(F)cc2)nc1OCc1ccc(F)cc1`, the inhibition was 13.6%.

`CC1CC1C(=O)Nc1ccc(-n2nccc2C(F)(F)F)cc1` (stereo not drawn): the inhibition is 40%.

For `CC(=O)Nc1ccc(/C=C2\C(=O)c3c(O)ccc(Cl)c3C2C)cc1` (stereo not drawn), the inhibition is 28.3%.

Take `C=C(C)CN=c1scc(-c2ccco2)n1N=Cc1ccc(O)cc1O`: the inhibition is 89.4% (active).

Take `O=c1[nH]c2ccc(-c3csc(-c4ccc(F)cc4)n3)cc2o1`: the inhibition was 39.4%.

For `CNC(=S)Nc1ccc(N2CCOCC2)cc1`, the inhibition was 101% (active).

As for `COc1ccc(NC(=O)c2ccc3c(c2)CCCC3)c(OC)c1`, the inhibition is 10.4%.

As for `COc1cccc(-c2cc(C(=O)O)nc3cc(-c4ccc(Cl)cc4)nn23)c1`, the inhibition is 59.4% (active).

`Clc1ccc(C(c2ccc(Cl)cc2)N2CCNCC2)cc1`: the inhibition was 42.8%.

Take `COCC1(NC(=O)Nc2nc(-c3ccccc3)ns2)CCCC1`: the inhibition was 5.18%.

Regarding `COc1ccc(C(=O)Nc2cnn(C(C)(C)C)c2)c(O)c1`, the inhibition was -6.01%.

With `COc1ccc(NC(=O)C2Cc3ccc(C)cc3S2)cc1` (stereo not drawn), the inhibition was 21.4%.

As for `O=C(NCc1ccc(F)cc1)c1c(O)nc2sccn2c1=O`, the inhibition is 59.5% (active).

On to `CC(=O)c1cc(CN2CCC(C(=O)Nc3cccc(-c4cccc(F)c4)c3)CC2)cs1`, for which the inhibition is 91.3% (active).

Regarding `CC(C)(C)c1cc2nc(C(=O)O)cc(-c3cccc(C(F)(F)F)c3)n2n1`, the inhibition is 43.3%.

For the molecule `CC(C)(C)c1nc(CNC(=O)Cc2ccc(Cl)cc2)no1`, the inhibition was 27.8%.

Regarding `Oc1c(Br)cc(C=NNc2ccccn2)cc1Br`, the inhibition is 97.7% (active).

On to `Cc1oc(-c2ccccc2Cl)cc1CO`, for which the inhibition was 35.3%.

Turning to `Cc1cc(OCCN2CCN(Cc3ccccc3)CC2)ccc1I`, the inhibition is 88.7% (active).

Turning to `CN1CCc2c(sc(NC(=O)c3ccc(F)cc3)c2-c2nc3ccccc3s2)C1`, the inhibition was 31.8%.

On to `O=c1nc(SC/C=C/c2ccccc2)nc2ccccn12`, for which the inhibition is -19.1%.

On to `CN(Cc1ccc(C(N)=O)cc1)Cc1ccccc1Br`, for which the inhibition was 17.4%.

As for `Cc1ccc(C#N)cc1NC(=O)c1ccc(C(F)(F)F)cc1`, the inhibition is -17.1%.

Turning to `Cc1ccc(C)c(OCc2n[nH]c(=S)o2)c1`, the inhibition was 21.7%.

As to `Cc1ccc(-c2nnc(SCC(=O)N3CCC(C)CC3)o2)cc1`, the inhibition is -35.9%.

As for `O=c1c(Cl)c(Oc2ccccc2)cnn1Cc1ccccc1`, the inhibition was 24.6%.

Consider `CN(Cc1ccoc1)C(=O)c1cn(CC2CCCCC2)nn1`, for which the inhibition was 26.8%.

With `c1ccc(CCc2noc(CN3CCN(c4nc5ccccc5s4)CC3)n2)cc1`, the inhibition was 89.5% (active).

`O=C(O)C1CCN(c2ncnc3cc(-c4ccc(F)cc4)sc23)CC1`: the inhibition was 14.5%.

Consider `OC(c1cc(F)cc(Cl)c1)c1ncc(-c2ccc3ccccc3c2)[nH]1` (stereo not drawn), for which the inhibition was 73.4% (active).

`COc1ccc(OCCNc2ccccc2-c2nn[nH]n2)cc1`: the inhibition is 22.1%.

Turning to `CC(NC(=O)COc1ccccc1)c1ccccc1Cl` (stereo not drawn), the inhibition was 85.4% (active).

As for `Cc1ccc2nc(-c3cccc(N)c3C)oc2c1`, the inhibition is 42.1%.

`N#CC(=Cc1ccc(Sc2ccccc2)o1)C(=O)NC1CCCCC1`: the inhibition was 92.9% (active).

`C=CCN(CC(O)COc1ccccc1)CC1CC(c2ccccc2)=NO1` (stereo not drawn): the inhibition was 20.8%.

In the case of `S=C1Nc2ccccc2C2CC=NN12` (stereo not drawn), the inhibition is 55.7% (active).

Take `Cc1cccc(SC2CCN(c3nncc(-c4ccccc4)n3)CC2)c1`: the inhibition was 32.6%.

Turning to `Cc1cc(C)nc(SCc2cc(=O)n3[nH]c(C)c(-c4ccccc4)c3n2)n1`, the inhibition was 100% (active).

For the molecule `Brc1ccc(NN=C(N=Nc2nn[nH]n2)c2ccccc2)cc1`, the inhibition was 29.1%.

Consider `O=C(O)c1sc2cc(Cl)cc(Cl)c2c1Cl`, for which the inhibition is 92.8% (active).

With `Cc1ccc2sc(NNC(=O)c3cc(=O)c4ccccc4o3)nc2c1C`, the inhibition was 72.2% (active).

On to `Cc1cc(C)n2nc(SCC(=O)Nc3ccc(C(C)C)cc3)nc2n1`, for which the inhibition is 84.4% (active).

For `Cc1ccc(Nc2n[nH]nc2C(=O)Nc2ccc(C)cc2Cl)cc1`, the inhibition was 83.6% (active).

`COC(=O)C1CCCc2c1ccn2CC=C(C)C` (stereo not drawn): the inhibition was 27.3%.

Turning to `CC(NC(=O)COC(=O)c1ccccc1O)c1cccs1` (stereo not drawn), the inhibition was 88.8% (active).

As for `O=C1Oc2ccccc2C1=Cc1c(Cl)cccc1Cl`, the inhibition was 59% (active).

Take `Nc1ccc(Oc2ccc(Oc3ccc(N)cc3)cc2)cc1`: the inhibition is 72.7% (active).

Consider `O=[N+]([O-])c1ccc(C2CN=C(Nc3ccccc3)O2)cc1` (stereo not drawn), for which the inhibition was 74% (active).

`CC(C)(C)CC(C)(C)NC(=O)c1ccc(C#N)cc1`: the inhibition is -11.6%.

Turning to `c1cncc(COC2CCCN(Cc3nc(-c4ccc5c(c4)OCO5)no3)C2)c1` (stereo not drawn), the inhibition was 75.8% (active).

As for `CN(C)c1ccc(-c2nc3c(C(=O)NNc4cccc(Cl)c4)cccc3[nH]2)cc1`, the inhibition was 85.1% (active).

Turning to `CCCCC(CC)COCCCNC(=O)c1ccc(-c2ccc3c(c2)OCO3)s1` (stereo not drawn), the inhibition is 89.3% (active).

On to `CS(=O)(=O)NC(=O)c1ccc(Oc2ccc(F)cc2F)cc1`, for which the inhibition was 72.8% (active).

Turning to `COC(=O)c1cnc(Nc2nc(C(N)Cc3ccc(Cl)cc3)cs2)nc1C(F)(F)F` (stereo not drawn), the inhibition is 85.1% (active).

For the molecule `Cc1ccc2c(c1)-c1c(s[s+]c1SCC(=O)c1ccccc1)C(C)(C)N2`, the inhibition is 18.9%.

For `O=S(=O)(CCNc1ccc(Br)cc1)c1ccc(Cl)cc1`, the inhibition was 93.3% (active).
